From PubChem
Sm TGR inh: inhibitors of Schistosoma mansoni thioredoxin glutathione reductase | purified TGR, DTNB reduction, TNB absorbance 405 nm | AID 485364 | Q962Y6 | Potency, µM (top dose mostly 114 µM), for inactives: at the top dose activity change, negative = inhibition, usual class: inhibitors | 360,000 tested, 3% active; also: nearly all actives have a fitted effect of over 60% in size
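Kinetic colorimetric format: TGR-catalysed, NADPH-driven DTNB reduction monitored via TNB absorbance. Enzyme dispensed at 20 nM; compound exposure 15 min at room temperature before reaction start.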
FMDV antiviral: antivirals against foot and mouth disease virus | FMDV antiviral cell-based qHTS | 410,000 tested, 1.2% active | Potency, µM (series often up to 57.9 µM), without a hit: top-dose activity change, negative = inhibition, usual class: inhibitors; calls by dose curve; tested in HEK293T cells; also: read-out not given here; nearly all actives have a fitted effect of over 45% in size
AmpC inh detg: inhibitors of E. coli AmpC beta-lactamase with detergent | 370,000 tested, 0.041% active | Potency, µM (top dose mostly 114 µM), for the others: top-dose activity change, negative = inhibition, usual class: inhibitors | AID 485294 | AmpC hydrolysis of nitrocefin, absorbance 480 nm, 0.01% Triton;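 also: 0% = no-compound wells and -100% = no-enzyme wells; nearly all actives have a fitted effect of over 25% in size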
Target sequence (P00811 whole entry, looked up): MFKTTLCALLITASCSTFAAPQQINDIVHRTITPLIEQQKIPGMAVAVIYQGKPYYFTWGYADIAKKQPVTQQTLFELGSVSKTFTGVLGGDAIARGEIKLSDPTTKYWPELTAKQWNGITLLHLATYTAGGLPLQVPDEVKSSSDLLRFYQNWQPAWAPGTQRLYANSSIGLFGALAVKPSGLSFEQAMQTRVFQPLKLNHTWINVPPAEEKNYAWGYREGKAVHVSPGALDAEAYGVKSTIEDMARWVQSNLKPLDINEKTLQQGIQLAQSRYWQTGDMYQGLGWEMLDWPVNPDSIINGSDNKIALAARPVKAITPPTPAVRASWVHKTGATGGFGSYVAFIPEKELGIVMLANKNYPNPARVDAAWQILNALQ
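20 mM phosphate pH 7.0 + 0.01% (detergent screen) or 0.0001% Triton X-100; 5.3 nM AmpC reagent; cpd preinc 15 min RT; nitrocefin (800 uM stock) to start; A480 q20 s × 4 min; Activity was normalised to no-enzyme and no-compound control wells.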
AmpC inh no detg: inhibitors of E. coli AmpC beta-lactamase without detergent | AmpC nitrocefin hydrolysis, absorbance 480 nm, 0.0001% Triton | P00811 | 330,000 tested, 0.52% active | AID 485341 | Potency, µM (series often up to 57.1 µM), for inactives: at the highest dose activity change, negative = inhibition, actives largely listed as inhibitors;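 also: plate controls were no compound for no effect and no enzyme for full effect; nearly all actives have a fitted effect of over 20% in size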
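20 mM phosphate pH 7.0 + 0.01% (detergent screen) or 0.0001% Triton X-100; 5.3 nM AmpC reagent; cpd preinc 15 min RT; nitrocefin (800 uM stock) to start; A480 q20 s × 4 min; Activity was normalised to no-enzyme and no-compound control wells.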
AMA1-RON2 inh: AMA1-RON2 (P. falciparum) interaction inhibition; AlphaScreen AMA1-biotinylated RON2 peptide binding; Potency, µM (doses to about 58.2 µM), for inactives: top-dose activity change, negative = inhibition, actives largely listed as inhibitors; 360,000 tested, 0.2% active;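 also: 0% = vehicle wells and -100% = peptide control; nearly all actives have a fitted effect of over 45% in size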
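AMA1 (3D7) with his tag at 25 nM final met compounds first, then biotinylated RON2 peptide at 25 nM; detection used donor plus acceptor beads, 10 µg/mL apiece, read by AlphaScreen after 30 min at room temperature.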
Numbers without * were called inactive; ? = inconclusive; · = not tested or not shown. An excerpt weighted towards active compounds, which were near 4.1% of everything screened. Unless noted, calls follow the shape of the dose curve; as a rule, active = well fitted curve in the direction sought with a large enough effect; inconclusive = small, poorly fitted or top-dose-only effect, or another doubt; inactive = no such curve, though single readings can be large; an effect the other way counts as inactive or inconclusive. Unless noted, % is scaled to controls: 0 for no effect and ±100 for the full control effect; potency is read from the fitted curve at half-maximal effect.

SMILES	Sm TGR inh	FMDV antiviral	AmpC inh detg	AmpC inh no detg	AMA1-RON2 inh
Cc1cccc(C(C)C)c1NC(=O)COC(=O)c1cccc(S(=O)(=O)N2CCc3ccccc3C2)c1	1%	-10%	-6%	7.9µM*	-8%
Cc1ccc(-c2nc3ccccc3[nH]2)cc1NC(=O)/C=C/c1ccco1	20µM*	28%	-12%	-27%	-5%
CCc1nnc(NS(=O)(=O)c2ccc(NC(=S)NC(=O)c3ccc(F)cc3)cc2)s1	45µM*	1%	-12%	-35%	39%
COc1ccc(C(C)=O)cc1COC(=O)c1cc(C)nc2ccccc12	3.5µM*	-6%	0%	12%	11%
CCOC(=O)c1c(C)oc2c1c(C=NCCO)c(O)c1ccccc12	40µM*	?	0%	244%	77%
Cn1c(/C=C/c2ccc(Cl)cc2)c([N+](=O)[O-])c(=O)n(C)c1=O	0%	18µM*	-1%	-1%	-5%
Cc1oc(-c2cccc(Cl)c2)nc1CN1CCC(C(=O)N2CCN(c3ccccn3)CC2)CC1	·	20µM*	·	·	14%
Cc1ccc(C(=O)N2CCOc3ccc(CN4CCN(Cc5ccccn5)CC4)cc3C2)cc1	·	7%	·	·	·
CCOc1ccccc1NC(c1nnc(-c2ccccc2)o1)c1ccc(F)cc1Cl (stereo not drawn)	14%	-13%	-2%	·	·
O=C(O)CCCc1ccc(N(CCCl)CCCl)cc1	50µM*	-4%	-5%	-18%	6%
CC(C)CN1CCC(=O)N([C@H](CSc2ccc(Br)cc2)Cc2ccccc2)CC1	6.3µM*	-28%	-2%	64%	-8%
COc1ccccc1CNC(=O)CSc1ncc2c(n1)-c1cc(Cl)ccc1N(Cc1ccccc1)S2(=O)=O	-3%	-20%	7%	·	·
COC(=O)c1c(NC(=O)CN2C(=O)NC3(CCC(C)CC3)C2=O)sc2c1CCC2 (stereo not drawn)	-5%	-31%	2%	-24%	17%
COc1cccc(-c2nc(CS(=O)CC(=O)NCCc3ccccc3)c(C)o2)c1 (stereo not drawn)	20µM*	19%	2%	71%	22%
O=C1NC(=S)N/C1=C/c1cccnc1	-7%	-15%	2%	-5%	-4%
CC(C)c1c(C(=O)NCC2(N3CCCCC3)CCCC2)cnn1-c1nccc(-c2ccco2)n1	·	1%	·	·	·
Cc1ccc(S(=O)(=O)Nc2c(O)ccc3ccccc23)cc1	·	24%	·	·	?
CCOc1ccc(S(=O)(=O)N2CCN(S(=O)(=O)c3ccc(C(C)=O)cc3)CC2)cc1	-19%	-15%	-7%	1%	-3%
O=C(Cn1cccc1)N1CCN(C(c2ccccc2)c2ccccc2)CC1	40µM*	5%	-10%	31%	-12%
O=C(COC(=O)c1nc(Cl)c(Cl)c(Cl)c1Cl)c1ccc[nH]1	20µM*	-12%	-3%	?	0%
COC(=O)c1ccccc1NC(=O)COC(=O)c1ccco1	-22%	-15%	-4%	-19%	-3%
COc1cc(=O)n2c(c1C(=O)N(C)Cc1cscn1)CCN(C(=O)c1ccc(C)cc1C)CC2	·	3%	·	·	·
Cc1nc2ccc(S(=O)(=O)NC(C(=O)N3CCN(c4cccc(Cl)c4)CC3)C(C)C)cc2s1 (stereo not drawn)	-2%	0%	5%	·	·
CCN1CCOC(=O)C1CC(=O)Nc1ccc(C)c(Cl)c1 (stereo not drawn)	11µM*	-16%	1%	·	·
Cc1cc(/C=C2\NC(=O)NC2=O)c(C)n1-c1ccc(N2CCOCC2)cc1	?	-9%	2%	64%	-14%
SMILES	Sm TGR inh	FMDV antiviral	AmpC inh detg	AmpC inh no detg	AMA1-RON2 inh
O=c1[nH]c2ccccc2n1C1CCN(C(CCc2ccccc2)c2nnnn2C2CCCC2)CC1 (stereo not drawn)	·	35µM*	·	·	-14%
Cc1cccc(NC(=O)Cn2nc(-c3ccco3)ccc2=O)c1C	32µM*	-26%	0%	-7%	5%
CCN(CC)CCNC(=O)c1cnn(-c2nccc(-c3cc4ccccc4o3)n2)c1C	·	-9%	·	·	·
Cc1ccc(C)c(N2CCN(C(=O)C3CCN(Cc4nc(-c5cccc(Cl)c5)oc4C)CC3)CC2)c1	0%	20µM*	2%	·	·
CCC(=O)N1CCc2cc(Br)cc(S(=O)(=O)NCCc3cccc(C)c3)c21	0%	53%	-10%	·	·
CN(C)c1nc(-c2ccc3c(c2)OCO3)nc2ccccc12	·	15%	·	·	·
COc1cc(C2Nc3cccc4cccc(c34)N2)cc(OC)c1O	?	·	-3%	32µM*	-5%
Cc1cccc(S(=O)(=O)Nc2cccc(-c3ccc(N4CCCCC4)nn3)c2)c1	1%	65%	2%	·	·
COc1ccc(OC)c(CCNC(=O)Cn2nc(C)n3c(cc4sccc43)c2=O)c1	5%	-7%	25%	·	·
Cc1nc(Sc2ccc(Br)cc2)c(C#N)c(C)c1[N+](=O)[O-]	-12%	20µM*	-5%	-36%	?
O=C1/C(=C/c2cccnc2)CC/C1=C\c1cccnc1	-27%	28µM*	2%	7%	-3%
CC(C)Cc1nc2cc(NS(=O)(=O)N(C)C)cc(C(=O)N3CCc4ccccc4C3)c2n1C	·	12%	·	·	·
CC1CC2(O)c3no[n+]([O-])c3CCC2N1O (stereo not drawn)	-16%	-3%	?	3%	0%
CN1CCCCCC1C(=O)NCC1Cc2cc(-c3cnccn3)ccc2O1 (stereo not drawn)	·	10%	·	·	·
CCOc1ccc(CCNC(=O)CCc2c(C)nc3c(c(C)nn3-c3ccccc3)c2C)cc1OCC	24%	?	10%	·	·
Cc1nnc(SCC2=C(C(=O)O)N3C(=O)C(NC(=O)COc4ccccc4)C3SC2)s1 (stereo not drawn)	7.9µM*	-15%	2%	-15%	16%
O=C(O)c1ccc(NC(=O)c2ccc(Br)c(S(=O)(=O)N3CCCC3)c2)cc1	-2%	-1%	2%	·	·
CC(OC(=O)/C=C/c1ccc2ccccc2n1)C(=O)N(C)c1ccccc1 (stereo not drawn)	-2%	-26%	?	-14%	12%
Cc1cccc(NC(=O)CSc2nc(=O)n(Cc3ccncc3)c3c2CCC3)c1C	0%	15%	-1%	·	·
Cc1c(NS(=O)(=O)c2cccc(C(=O)O)c2)c(=O)n(-c2ccccc2)n1C	-17%	2%	1%	-6%	3%
COc1ccc(-c2ccc(CCC(=O)O)n2-c2ccccc2OC)cc1	11µM*	0%	-1%	-17%	-9%
Cc1ccc(CN(C)C(=O)c2ccc(S(=O)(=O)N(C)c3ccccc3)cc2)o1	11µM*	0%	-4%	46%	1%
COc1cc2sc3ccc(-c4ccc(CN5CCOCC5)cc4)cc3c(=O)c2cc1OC	·	32µM*	·	122%	-7%
CCOC(=O)c1cnc2ccc(OC(F)(F)F)cc2c1Nc1ccccc1C(=O)O	-3%	-21%	-2%	·	·
